Assay outcomes: PubChem, National Center for Advancing Translational Sciences (NCATS)
RGS12 GoLoco inh – qHTS Assay for Inhibitors of RGS12 GoLoco Motif Activity (Red Fluorophore); Guanine nucleotide-binding protein G(i) subunit alpha-1 (Homo sapiens), P63096; Gai1:RGS12 GoLoco peptide FP, rhodamine, 10 min; Potency, µM (top dose mostly 61.6 µM), inactives show top-dose activity, negative = inhibition, most hits filed as inhibitors; actives 0.44% (n = 230,000); active = well fitted inhibition curve with a large enough effect, not every such curve was filed as active; inactive = no such curve, though single readings can be large or run the other way; also: potency is read from the fitted curve at half-maximal effect; % is scaled to controls: 0 for no effect and ±100 for the full control effect; nearly all actives have a fitted effect of over 30% in size
Target sequence (P63096 whole entry, looked up): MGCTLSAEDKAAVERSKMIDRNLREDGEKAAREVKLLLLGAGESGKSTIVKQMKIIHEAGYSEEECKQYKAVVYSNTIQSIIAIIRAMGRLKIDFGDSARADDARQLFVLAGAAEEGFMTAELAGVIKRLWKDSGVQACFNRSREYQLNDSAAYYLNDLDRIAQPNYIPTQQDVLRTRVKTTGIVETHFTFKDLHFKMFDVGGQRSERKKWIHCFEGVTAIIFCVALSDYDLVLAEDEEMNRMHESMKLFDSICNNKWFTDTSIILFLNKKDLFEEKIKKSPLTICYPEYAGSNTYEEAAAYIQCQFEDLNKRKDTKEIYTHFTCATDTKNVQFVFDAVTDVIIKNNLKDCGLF
HTT ATP protect – qHTS Multiplex Assay to Identify Dual Action Probes in a Cell Model of Huntington: Cytoprotection (ATP); AID 1471, 2008; actives 0.14% (n = 230,000); PC12 HTT-Q103 induced, cytoprotection, ATP luminescence, 40 h; Potency, µM (doses to about 56.4 µM), for the others: cytoprotection (ATP increase), usual class: activators; also: potency is read from the fitted curve at half-maximal effect; % of control where 0% means no effect; nearly all actives have a fitted effect of over 45% in size
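ATP quantification (ATPlite) reports survival of PC12 cells in which tebufenozide, 100 nM final, switches on Htt exon 1 with 103 glutamines linked to GFP; compounds are titrated.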
ALDH1A1 inh – qHTS Assay for Inhibitors of Aldehyde Dehydrogenase 1 (ALDH1A1); Aldehyde dehydrogenase 1A1 (Homo sapiens), P00352; Purified ALDH1A1, NADH fluorescence, propionaldehyde substrate; Potency, µM (doses to about 75.3 µM), for inactives: at the highest dose activity, negative = inhibition, most hits filed as inhibitors; actives 7.3% (n = 220,000); active = well fitted inhibition curve with a large enough effect, not every such curve was filed as active; inconclusive = small, poorly fitted or top-dose-only effect, or another doubt; inactive = no such curve, though single readings can be large or run the other way;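 also: potency is read from the fitted curve at half-maximal effect; plate controls were no enzyme wells and a reference inhibitor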
PNC assembly inh – High Content Assay for Compounds that inhibit the Assembly of the Perinucleolar Compartment; AID 2417, 2010; actives 3.1% (n = 140,000); activity change (PNC), negative = inhibition, % at 10 µM; PC3M PTB-GFP, PNC prevalence imaging, 16 h; active compounds read low;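 active = readout at or below -70, meaning at least 70% loss of cells showing the perinucleolar compartment, a nuclear body marking cancer cells; inconclusive = readout between -30 and a set limit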;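 also: plate controls were DMSO wells for no effect and camptothecin positive control wells for full effect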
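Read-out is percentage of cells bearing a perinucleolar compartment, from automated 20x imaging of fixed, Hoechst-stained PC3M PTB-GFP cells. Cells were seeded 4 h, then exposed 16 h to compound (23 nl of library stock) in duplicate plates.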
HPGD block – qHTS Assay for Inhibitors of HPGD (15-Hydroxyprostaglandin Dehydrogenase); 15-hydroxyprostaglandin dehydrogenase [NAD(+)] (Homo sapiens), P15428; purified HPGD, NADH fluorescence kinetic, PGE2 substrate; AID 894, 2007; Potency, µM, for inactives: at the highest dose activity change, negative = inhibition, usual class: inhibitors; actives 4.3% (n = 150,000); active = well fitted inhibition curve with a large enough effect, not every such curve was filed as active; inconclusive = small, poorly fitted or top-dose-only effect, or another doubt; inactive = no such curve, though single readings can be large or run the other way; also: potency is read from the fitted curve at half-maximal effect; % is scaled to controls: 0 for no effect and ±100 for the full control effect
Target sequence (P15428 whole entry, looked up): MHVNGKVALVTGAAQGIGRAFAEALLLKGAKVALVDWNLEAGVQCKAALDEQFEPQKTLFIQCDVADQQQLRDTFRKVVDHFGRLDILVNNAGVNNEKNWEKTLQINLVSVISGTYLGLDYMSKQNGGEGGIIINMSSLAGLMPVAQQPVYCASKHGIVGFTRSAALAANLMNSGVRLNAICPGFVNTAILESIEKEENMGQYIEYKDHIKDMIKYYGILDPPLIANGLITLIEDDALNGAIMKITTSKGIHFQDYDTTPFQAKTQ
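NADH formation kinetics: reaction with 30 uM PGE2 and 1 mM NAD+ (final), 20 nM enzyme, Tris-HCl pH 8 with Tween 20, after 15 min compound preincubation at room temperature. Fluorescence change, last versus first of five reads.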
HttQ103 aggreg – qHTS Multiplex Assay to Identify Dual Action Probes in a Cell Model of Huntington: Aggregate Formation (GFP). PC12 HttQ103-GFP aggregates, Acumen cytometry, 40 h. Potency, µM (doses to about 46.1 µM), inactives show at the top dose activity change, negative = inhibition, actives largely listed as inhibitors. actives 1.1% (n = 220,000). AID 1688, 2009; also: potency is read from the fitted curve at half-maximal effect; % is scaled to controls: 0 for no effect and ±100 for the full control effect; nearly all actives have a fitted effect of over 60% in size
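Quantitative HTS on tebufenozide-induced (100 nM) PC12 cells stably expressing polyQ103 Huntingtin exon 1–GFP. Reduction of bright GFP aggregates, detected by laser scanning cytometry after lysis, identified actives across the titration.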
* = called active by the depositor; ? = inconclusive; · = no result given; [ ] = remark or other dose. Compounds with a hit are over-represented: about 11% of the library has one in this group of screens. Unless noted, calls follow the shape of the dose curve; as a rule, active = well fitted curve in the direction sought with a large enough effect; inconclusive = small, poorly fitted or top-dose-only effect, or another doubt; inactive = no such curve, though single readings can be large; an effect the other way counts as inactive or inconclusive.

SMILES	RGS12 GoLoco inh	HTT ATP protect	ALDH1A1 inh	PNC assembly inh	HPGD block	HttQ103 aggreg
O=[N+]([O-])c1ccc2c(c1N1CCCCC1)=NC1(CCCCC1)[N+]=2[O-]	5%	-1%[10 µM]	·	·	·	4%[9.22 µM]
COc1ccc2nc3c(c([Si](C)(C)C(C)(C)C)c2c1)Cn1c-3cccc1=O	-10%	-46%	22µM*	·	?	·
CCc1ccc(C(=O)CCC2CCCCC2=O)cc1 (stereo not given)	4%	9%	?	38	16µM*	12%[9.22 µM]
O=C1C=CC(=O)N1c1ccc(OC(F)F)cc1	-37%	·	0.71µM*	-9	7.1µM*	?
CCCCC(=O)N/N=C/c1ccc(N2CCOCC2)c([N+](=O)[O-])c1	-12%	·	11µM*	-4	3%	11%
Cc1ccc(NC(=O)c2cc(N3C(=O)C=CC3=O)ccc2Cl)cc1C	-10%	7%[10 µM]	2.2µM*	2	3.2µM*	16%
O=C(Nc1ccccc1)Nc1nccs1	-1%	-29%	-1%	63	-18%	0%
COc1ccc(NC2=CC(c3cccc(OC)c3)N(c3ccc(OC)cc3)C2=O)cc1 (stereo not given)	0%	-1%[10 µM]	25µM*	-29	?	13%
CC(=O)c1cc(F)ccc1OCC(=O)N1CCN(c2ccc(F)cc2)CC1	2%	-13%	25µM*	·	·	?
COC(=O)c1cc(NC(=O)c2ccc(OC)cc2)c(=O)oc1C	27%	-21%	2%	·	·	3%
N=C(N)SCc1ccccn1	-47%	·	7%	-91*	-16%	-2%
CCN(CC)S(=O)(=O)c1cccc(-c2nnc(SCC(N)=O)n2CCc2ccccc2)c1	5%	-5%[10 µM]	?	-24	-5%	9%
CCC(=O)N1CCN(c2ccc(Cl)cc2NC(=O)Cc2ccccc2)CC1	-12%	0%	5µM*	21	-5%	-23%
CCCCOc1cccc(C(=O)NC(=S)Nc2cccc(C(F)(F)F)c2)c1	5%	13%[10 µM]	8.9µM*	14	-21%	?
COc1ccccc1CNC(=O)COC(=O)c1cc(-c2ccco2)nc2ccccc12	-2%	-14%	?	20	?	3%
Cn1nnnc1SCC(=O)Nc1ccc(Br)cc1Cl	-70%	-9%[10 µM]	?	-100*	-16%	18%
Cc1cccc(C)c1NC(=S)N/N=C1\CC2CC=CC12 (stereo not given)	-1%	12%	11µM*	·	·	16%
CCn1cc(C2=NOC(C(=O)Nc3c(C)nn(Cc4ccc(F)cc4)c3C)C2)c(C)n1 (stereo not given)	-6%	-3%	0%	-21	-6%	-28%
[O-]/C(=C(\C(=S)Nc1ccc(SC(F)F)cc1)[n+]1cccc(CO)c1)c1ccc(Cl)s1	28%	·	?	·	·	?
COc1cc(OC)c(CNC2CCCCCC2)cc1Br	-5%	-48%	7.9µM*	·	·	10%
NC(=O)Cc1nc2scc(-c3ccccc3)c2c(=O)[nH]1	20%	-11%	13µM*	·	·	-3%[9.22 µM]
CN(C)c1ccc(-c2nc(N(C)C)c3ccccc3n2)cc1	-5%	-31%	?	·	?	·
CCC1(C)Cc2c(C#N)c(N)sc(=S)c2CO1 (stereo not given)	16%	-33%	10µM*	1	28µM*	-1%
S=c1[nH]nc(CSc2nc3ccccc3s2)n1Cc1ccccc1	4%	11%	?	?	13µM*	13%[9.22 µM]
Cc1cc(C)c2c(N)c(C(=O)N/N=C/c3ccccc3)sc2n1	7%	-3%[10 µM]	·	·	·	-6%[9.22 µM]
SMILES	RGS12 GoLoco inh	HTT ATP protect	ALDH1A1 inh	PNC assembly inh	HPGD block	HttQ103 aggreg
C=CCNC(=S)Nc1ccc(Br)cc1F	7%	8%[10 µM]	2%	-88*	-6%	7%
CCOC(=O)CN1C(=O)N[C@H](c2ccc(Br)cc2)C(C(C)=O)=C1C	1%	·	14µM*	-6	-23%	?
CCOC(=O)c1c(C)oc2ccc(O)c(CN3CCCCC3)c12	1%	0%	-4%	30	-13%	-17%
O=c1oc2ccccc2c(NCc2ccc(Cl)cc2)c1[N+](=O)[O-]	6%	10%[10 µM]	·	·	·	7%[9.22 µM]
O=C(Nc1cccnc1)c1cccs1	10%	-20%	7%	-100*	-13%	?
Fc1ccc(CSc2nnc(-c3ccncc3)o2)cc1	7%	-12%	-19%	·	·	?
O=C(O)C1C2CCC(O2)C1C(=O)Nc1cccc(F)c1 (stereo not given)	-5%	-2%	0%	?	-7%	-8%
O=C1CC(C(=O)Nc2ccc(Cl)cc2)n2ncnc2N1 (stereo not given)	-1%	-23%	-9%	·	·	14%
C[C@H](CCC(=O)O)[C@H]1CC[C@@H]2[C@@H]3CC[C@H]4C[C@@H](O)CC[C@@]4(C)[C@@H]3C[C@H](O)[C@@]21C	-2%[14.2 µM]	7%[10 µM]	0%[13.5 µM]	·	-8%	·
Cc1cccc2sc(NC(=O)C3CCCN(S(=O)(=O)c4cccc5nonc45)C3)nc12 (stereo not given)	-47%	26%[10 µM]	3%	-100*	-13%	-7%
CN(C)C(=S)c1ccc(N(C)C)cc1	-22%	-20%	0.79µM*	·	·	26%
Cc1c(Br)c([N+](=O)[O-])nn1C(C)C(=O)N1CCCc2ccccc21 (stereo not given)	-1%	-11%	2%	30	-4%	12%
CCn1c(SCC(=O)N/N=C/c2cc(OC)c(O)c(OC)c2)nc2ccccc21	-2%	-3%[10 µM]	?	-20	-26%	-7%
Cc1nc2ccc(S(=O)(=O)NCC(=O)N3CCC(C)CC3)cc2s1	5%	10%	-9%	1	1%	-6%
N#Cc1ccc2c(c1)N(CCCN1CCC(O)CC1)c1ccccc1S2	8%	-25%	1%	·	-3%	-19%
O=C(O)CCCCn1c(SCC(=O)Nc2ccccc2C(F)(F)F)nc2ccsc2c1=O	3%	·	-11%	-113*	-18%	20%
COC(=O)c1nnn(-c2cc(Cl)cc(Cl)c2)c1C(=O)OC	0%	16%[10 µM]	·	·	·	-5%[9.22 µM]
CCOC(=O)CSc1nc(C)c(C(C)=O)cc1C#N	-19%	4%[10 µM]	20%	13	22µM*	0%
